# What was measured:
# Assay in all cases: DAPPL (digital affinity profiling via proximity ligation, sequencing); 10 mM Tris-HCl pH 7.5, 50 mM NaCl, 1 mM DTT, 4% glycerol, room temperature, 30 min; GST-TFs on glutathione beads, 16-mer random dsDNA library, 0.1% formaldehyde crosslink after washing; high values mean tight binding
# [1] = molecular target: T1, FLI1 (Homo sapiens, UniProt Q01543 1-452); conditions: protein: recombinant; tags: N-terminal GST; dsDNA, one strand shown
# T1 sequence: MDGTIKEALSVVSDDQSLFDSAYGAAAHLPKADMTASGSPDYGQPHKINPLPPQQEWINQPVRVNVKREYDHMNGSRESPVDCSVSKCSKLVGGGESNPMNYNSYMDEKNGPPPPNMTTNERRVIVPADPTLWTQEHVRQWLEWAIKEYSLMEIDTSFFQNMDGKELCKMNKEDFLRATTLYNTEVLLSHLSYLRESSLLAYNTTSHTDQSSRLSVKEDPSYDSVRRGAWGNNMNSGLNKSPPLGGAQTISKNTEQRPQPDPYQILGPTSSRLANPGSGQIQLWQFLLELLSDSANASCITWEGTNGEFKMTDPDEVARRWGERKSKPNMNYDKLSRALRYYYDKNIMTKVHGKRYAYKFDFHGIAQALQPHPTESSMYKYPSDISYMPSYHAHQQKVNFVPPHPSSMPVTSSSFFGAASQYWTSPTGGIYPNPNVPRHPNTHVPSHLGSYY
# Procedure, shortened: (§1)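 Sequencing on an Illumina NextSeq500 followed washing, crosslinking with 0.1% formaldehyde, proximity ligation (BsaI/T4 ligase, 1 h, 37 °C) and PCR amplification of pools that had been incubated for 30 min at room temperature with 200 nmole of a random double-stranded 16-mer DNA library in Tris/NaCl/DTT/glycerol buffer. Each pool held DNA-barcoded human transcription factors, expressed in yeast as GST fusions and captured on glutathione beads, plus a tag-only sample. Binding signal is a hexamer's read frequency for a factor divided by its frequency in the tag-only sample.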
# [2] = molecular target: T2, ELK1 (Homo sapiens, UniProt P19419 1-428); conditions: protein: recombinant; tags: N-terminal GST; dsDNA, one strand shown
# T2 sequence: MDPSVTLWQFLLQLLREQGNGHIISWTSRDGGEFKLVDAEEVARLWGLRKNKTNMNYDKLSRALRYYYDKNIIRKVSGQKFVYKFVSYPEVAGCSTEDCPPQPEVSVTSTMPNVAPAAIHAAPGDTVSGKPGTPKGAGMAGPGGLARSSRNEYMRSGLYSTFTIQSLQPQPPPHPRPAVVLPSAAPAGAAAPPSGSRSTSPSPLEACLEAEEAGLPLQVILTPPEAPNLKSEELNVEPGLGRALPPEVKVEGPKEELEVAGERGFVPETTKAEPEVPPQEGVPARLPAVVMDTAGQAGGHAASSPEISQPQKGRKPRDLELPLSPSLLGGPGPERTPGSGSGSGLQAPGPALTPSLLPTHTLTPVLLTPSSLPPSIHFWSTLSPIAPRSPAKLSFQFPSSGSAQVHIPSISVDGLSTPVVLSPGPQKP
# Procedure, shortened: as §1
# [3] = molecular target: T3, GABPA (Homo sapiens, UniProt Q06546 1-454); conditions: protein: recombinant; tags: N-terminal GST; dsDNA, one strand shown
# T3 sequence: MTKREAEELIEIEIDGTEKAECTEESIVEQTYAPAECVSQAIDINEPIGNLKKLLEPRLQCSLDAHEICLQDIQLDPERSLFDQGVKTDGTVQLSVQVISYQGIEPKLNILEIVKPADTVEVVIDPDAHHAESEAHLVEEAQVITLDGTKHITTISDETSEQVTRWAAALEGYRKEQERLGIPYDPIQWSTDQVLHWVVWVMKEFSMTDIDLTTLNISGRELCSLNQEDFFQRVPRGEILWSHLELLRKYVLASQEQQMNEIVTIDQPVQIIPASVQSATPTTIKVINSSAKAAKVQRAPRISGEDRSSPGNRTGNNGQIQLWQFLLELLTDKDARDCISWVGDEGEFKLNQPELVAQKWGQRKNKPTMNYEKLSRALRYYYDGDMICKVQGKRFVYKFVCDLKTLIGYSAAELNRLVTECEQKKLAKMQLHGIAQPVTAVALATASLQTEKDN
# Procedure, shortened: as §1
# [4] = molecular target: T4, ERG (Homo sapiens, UniProt P11308 1-479); conditions: protein: recombinant; tags: N-terminal GST; dsDNA, one strand shown
# T4 sequence: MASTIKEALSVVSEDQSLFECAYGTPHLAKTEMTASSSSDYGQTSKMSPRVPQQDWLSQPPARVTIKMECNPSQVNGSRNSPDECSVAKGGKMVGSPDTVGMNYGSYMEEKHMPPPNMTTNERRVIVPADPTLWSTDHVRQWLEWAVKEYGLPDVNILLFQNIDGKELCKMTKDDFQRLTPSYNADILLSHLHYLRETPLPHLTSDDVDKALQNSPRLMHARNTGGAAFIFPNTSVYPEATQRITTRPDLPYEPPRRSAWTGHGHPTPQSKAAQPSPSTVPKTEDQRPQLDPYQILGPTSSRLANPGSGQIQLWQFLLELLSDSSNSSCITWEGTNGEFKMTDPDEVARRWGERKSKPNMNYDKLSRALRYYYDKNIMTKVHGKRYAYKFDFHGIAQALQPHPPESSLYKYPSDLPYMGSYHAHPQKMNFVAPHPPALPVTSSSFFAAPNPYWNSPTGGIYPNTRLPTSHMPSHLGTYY
# Procedure, shortened: as §1
# [5] = molecular target: ELF1 (Homo sapiens, UniProt P32519 1-619); conditions: protein: recombinant; tags: N-terminal GST; dsDNA, one strand shown
# Chain of ELF1 (P32519 whole entry): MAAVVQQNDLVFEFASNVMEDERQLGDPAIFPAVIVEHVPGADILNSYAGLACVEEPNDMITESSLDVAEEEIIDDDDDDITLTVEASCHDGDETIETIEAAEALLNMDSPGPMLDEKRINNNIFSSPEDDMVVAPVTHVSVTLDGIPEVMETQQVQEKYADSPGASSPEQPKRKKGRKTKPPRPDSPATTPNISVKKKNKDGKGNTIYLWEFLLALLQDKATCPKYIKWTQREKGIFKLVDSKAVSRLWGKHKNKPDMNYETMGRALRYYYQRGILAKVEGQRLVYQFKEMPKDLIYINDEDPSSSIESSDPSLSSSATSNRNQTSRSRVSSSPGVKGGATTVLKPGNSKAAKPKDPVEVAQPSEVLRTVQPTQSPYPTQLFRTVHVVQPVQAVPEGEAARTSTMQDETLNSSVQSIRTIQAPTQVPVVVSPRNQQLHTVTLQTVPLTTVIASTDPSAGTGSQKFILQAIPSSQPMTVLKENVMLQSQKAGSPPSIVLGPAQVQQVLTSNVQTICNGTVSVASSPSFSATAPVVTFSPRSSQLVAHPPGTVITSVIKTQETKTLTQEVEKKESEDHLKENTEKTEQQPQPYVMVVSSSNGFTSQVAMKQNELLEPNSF
# Procedure, shortened: as §1
# [6] = molecular target: T5, EHF (Homo sapiens, UniProt Q9NZC4 1-300); conditions: protein: recombinant; tags: N-terminal GST; dsDNA, one strand shown
# T5 sequence: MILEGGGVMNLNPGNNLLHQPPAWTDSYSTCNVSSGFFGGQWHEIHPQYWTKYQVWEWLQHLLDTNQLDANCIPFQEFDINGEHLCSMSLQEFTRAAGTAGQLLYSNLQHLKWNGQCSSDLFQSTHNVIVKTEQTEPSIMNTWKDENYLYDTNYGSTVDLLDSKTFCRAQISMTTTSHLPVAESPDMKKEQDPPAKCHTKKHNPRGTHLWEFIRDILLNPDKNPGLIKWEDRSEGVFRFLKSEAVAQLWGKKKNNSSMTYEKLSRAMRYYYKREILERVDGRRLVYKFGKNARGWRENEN
# Procedure, shortened: as §1
# [7] = molecular target: SPI1 (Homo sapiens, UniProt P17947 1-270); conditions: protein: recombinant; tags: N-terminal GST; dsDNA, one strand shown
# Procedure, shortened: as §1
# [8] = molecular target: SPIB (Homo sapiens, UniProt Q01892 1-262); conditions: protein: recombinant; tags: N-terminal GST; dsDNA, one strand shown
# Chain of SPIB (Q01892 whole entry): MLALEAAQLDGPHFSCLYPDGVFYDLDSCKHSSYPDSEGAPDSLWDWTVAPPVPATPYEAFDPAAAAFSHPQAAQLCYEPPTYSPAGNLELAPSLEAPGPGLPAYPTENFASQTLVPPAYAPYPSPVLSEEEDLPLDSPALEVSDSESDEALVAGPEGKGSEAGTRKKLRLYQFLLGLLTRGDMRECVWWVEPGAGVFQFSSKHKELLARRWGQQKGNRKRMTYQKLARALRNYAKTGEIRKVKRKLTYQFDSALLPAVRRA
# Procedure, shortened: as §1
# [9] = molecular target: T6, ELK3 (Homo sapiens, UniProt P41970 1-407); conditions: protein: recombinant; tags: N-terminal GST; dsDNA, one strand shown
# T6 sequence: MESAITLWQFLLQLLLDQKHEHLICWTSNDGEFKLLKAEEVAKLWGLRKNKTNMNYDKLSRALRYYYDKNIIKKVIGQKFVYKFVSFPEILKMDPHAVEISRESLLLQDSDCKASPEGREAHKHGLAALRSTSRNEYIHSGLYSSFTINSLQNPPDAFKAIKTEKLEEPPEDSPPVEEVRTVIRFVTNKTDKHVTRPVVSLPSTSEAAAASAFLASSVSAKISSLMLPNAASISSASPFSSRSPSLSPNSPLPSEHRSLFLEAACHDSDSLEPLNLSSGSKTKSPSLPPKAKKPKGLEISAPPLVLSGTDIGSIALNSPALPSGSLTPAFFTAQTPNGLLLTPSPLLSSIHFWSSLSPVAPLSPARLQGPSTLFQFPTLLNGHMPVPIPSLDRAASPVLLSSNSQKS
# Procedure, shortened: as §1
# [10] = molecular target: T7, FEV (Homo sapiens, UniProt Q99581 1-238); conditions: protein: recombinant; tags: N-terminal GST; dsDNA, one strand shown
# T7 sequence: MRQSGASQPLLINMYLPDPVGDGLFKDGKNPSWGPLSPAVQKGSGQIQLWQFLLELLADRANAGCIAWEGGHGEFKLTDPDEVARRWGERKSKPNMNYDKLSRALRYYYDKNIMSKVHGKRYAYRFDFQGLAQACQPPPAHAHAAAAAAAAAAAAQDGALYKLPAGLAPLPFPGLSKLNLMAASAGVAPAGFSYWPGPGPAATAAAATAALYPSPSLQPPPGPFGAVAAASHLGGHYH
# Procedure, shortened: as §1
# [11] = molecular target: ETV5 (Homo sapiens, UniProt P41161 1-510); conditions: protein: recombinant; tags: N-terminal GST; dsDNA, one strand shown
# Chain of ETV5 (P41161 whole entry): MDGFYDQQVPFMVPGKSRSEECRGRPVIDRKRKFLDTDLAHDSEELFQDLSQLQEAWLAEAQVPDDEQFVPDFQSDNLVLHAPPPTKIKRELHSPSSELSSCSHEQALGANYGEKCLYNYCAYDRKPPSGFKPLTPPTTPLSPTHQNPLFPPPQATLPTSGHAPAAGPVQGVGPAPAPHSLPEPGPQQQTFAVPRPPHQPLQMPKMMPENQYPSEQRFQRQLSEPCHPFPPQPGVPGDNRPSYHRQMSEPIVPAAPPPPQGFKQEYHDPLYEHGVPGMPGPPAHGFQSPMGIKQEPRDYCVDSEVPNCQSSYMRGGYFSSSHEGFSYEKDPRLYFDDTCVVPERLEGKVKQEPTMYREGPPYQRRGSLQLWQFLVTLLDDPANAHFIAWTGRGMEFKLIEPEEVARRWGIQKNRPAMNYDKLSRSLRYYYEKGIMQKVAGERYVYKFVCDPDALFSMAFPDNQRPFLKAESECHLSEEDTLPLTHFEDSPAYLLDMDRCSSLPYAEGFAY
# Procedure, shortened: as §1
# [12] = molecular target: HSF1 (Homo sapiens, UniProt Q00613 1-529); conditions: protein: recombinant; tags: N-terminal GST; chain copies: 3; dsDNA, one strand shown
# Chain of HSF1 (Q00613 whole entry): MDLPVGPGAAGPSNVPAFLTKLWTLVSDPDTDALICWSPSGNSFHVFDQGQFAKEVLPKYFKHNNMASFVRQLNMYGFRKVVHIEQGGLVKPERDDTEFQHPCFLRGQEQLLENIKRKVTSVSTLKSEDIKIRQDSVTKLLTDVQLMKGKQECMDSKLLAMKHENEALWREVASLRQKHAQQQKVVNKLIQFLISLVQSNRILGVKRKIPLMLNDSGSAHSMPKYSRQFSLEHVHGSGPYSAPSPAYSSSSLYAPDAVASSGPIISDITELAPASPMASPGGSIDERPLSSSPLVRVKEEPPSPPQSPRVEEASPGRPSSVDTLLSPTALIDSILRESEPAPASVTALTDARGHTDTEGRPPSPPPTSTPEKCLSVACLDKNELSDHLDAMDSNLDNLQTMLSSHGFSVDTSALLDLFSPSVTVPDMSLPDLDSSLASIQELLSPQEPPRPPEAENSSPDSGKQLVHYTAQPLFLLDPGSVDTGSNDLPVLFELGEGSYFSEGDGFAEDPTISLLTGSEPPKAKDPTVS
# Procedure, shortened: as §1
# [13] = molecular target: T8, SPIC (Homo sapiens, UniProt Q8N5J4 1-248); conditions: protein: recombinant; tags: N-terminal GST; dsDNA, one strand shown
# T8 sequence: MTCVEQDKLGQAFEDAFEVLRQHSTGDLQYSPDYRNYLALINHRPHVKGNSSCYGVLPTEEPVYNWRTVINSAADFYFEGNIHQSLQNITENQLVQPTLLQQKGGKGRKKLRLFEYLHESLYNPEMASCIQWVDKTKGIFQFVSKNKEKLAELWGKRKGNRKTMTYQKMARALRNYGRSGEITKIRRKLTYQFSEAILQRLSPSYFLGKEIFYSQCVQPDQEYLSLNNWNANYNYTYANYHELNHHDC
# Procedure, shortened: as §1
# [14] = molecular target: ELF4 (Homo sapiens, UniProt Q99607 1-663); conditions: protein: recombinant; tags: N-terminal GST; dsDNA, one strand shown
# Chain of ELF4 (Q99607 whole entry): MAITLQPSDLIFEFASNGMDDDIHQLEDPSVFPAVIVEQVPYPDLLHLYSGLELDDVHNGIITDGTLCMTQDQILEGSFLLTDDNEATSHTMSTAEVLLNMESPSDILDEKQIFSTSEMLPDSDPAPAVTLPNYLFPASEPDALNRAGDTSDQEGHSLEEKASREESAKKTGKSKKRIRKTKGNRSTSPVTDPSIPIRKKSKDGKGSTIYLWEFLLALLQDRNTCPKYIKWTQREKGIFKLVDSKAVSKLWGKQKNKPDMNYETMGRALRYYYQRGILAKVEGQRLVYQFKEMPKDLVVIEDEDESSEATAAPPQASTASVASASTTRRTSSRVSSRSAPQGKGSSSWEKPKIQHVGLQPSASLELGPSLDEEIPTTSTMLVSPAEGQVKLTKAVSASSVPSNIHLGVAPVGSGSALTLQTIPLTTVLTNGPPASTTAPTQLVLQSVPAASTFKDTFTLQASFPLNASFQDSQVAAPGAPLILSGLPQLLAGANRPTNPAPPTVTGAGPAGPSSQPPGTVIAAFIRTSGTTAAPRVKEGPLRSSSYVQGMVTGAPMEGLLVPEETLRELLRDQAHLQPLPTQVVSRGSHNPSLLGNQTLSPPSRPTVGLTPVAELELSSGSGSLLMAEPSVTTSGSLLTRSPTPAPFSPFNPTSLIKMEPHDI
# Procedure, shortened: as §1
# [15] = molecular target: T9, ELK4 (Homo sapiens, UniProt P28324-2 1-405); conditions: protein: recombinant; tags: N-terminal GST; dsDNA, one strand shown
# T9 sequence: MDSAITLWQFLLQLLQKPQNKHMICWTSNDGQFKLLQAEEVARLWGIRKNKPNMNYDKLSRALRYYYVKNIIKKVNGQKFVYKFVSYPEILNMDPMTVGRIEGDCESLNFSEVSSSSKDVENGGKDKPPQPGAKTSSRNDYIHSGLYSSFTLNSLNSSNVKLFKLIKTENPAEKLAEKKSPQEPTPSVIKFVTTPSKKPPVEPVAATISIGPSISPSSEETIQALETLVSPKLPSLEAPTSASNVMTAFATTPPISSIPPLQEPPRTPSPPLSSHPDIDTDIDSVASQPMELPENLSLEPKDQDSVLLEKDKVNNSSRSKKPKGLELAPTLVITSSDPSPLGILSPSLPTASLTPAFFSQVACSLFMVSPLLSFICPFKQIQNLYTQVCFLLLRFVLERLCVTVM
# Procedure, shortened: as §1
# [16] = molecular target: T10, ETV2 (Homo sapiens, UniProt O00321 1-342); conditions: protein: recombinant; tags: N-terminal GST; dsDNA, one strand shown
# T10 sequence: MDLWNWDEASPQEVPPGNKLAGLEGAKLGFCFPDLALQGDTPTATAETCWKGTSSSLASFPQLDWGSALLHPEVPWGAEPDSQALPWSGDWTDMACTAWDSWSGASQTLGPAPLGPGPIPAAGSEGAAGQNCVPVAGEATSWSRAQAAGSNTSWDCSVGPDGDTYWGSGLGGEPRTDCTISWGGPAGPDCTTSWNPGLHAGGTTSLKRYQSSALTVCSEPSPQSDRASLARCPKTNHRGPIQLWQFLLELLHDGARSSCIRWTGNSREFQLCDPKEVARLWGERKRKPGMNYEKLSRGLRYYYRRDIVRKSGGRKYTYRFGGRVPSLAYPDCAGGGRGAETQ
# Procedure, shortened: as §1
# [17] = molecular target: T11, ELF3 (Homo sapiens, UniProt P78545 1-371); conditions: protein: recombinant; tags: N-terminal GST; dsDNA, one strand shown
# T11 sequence: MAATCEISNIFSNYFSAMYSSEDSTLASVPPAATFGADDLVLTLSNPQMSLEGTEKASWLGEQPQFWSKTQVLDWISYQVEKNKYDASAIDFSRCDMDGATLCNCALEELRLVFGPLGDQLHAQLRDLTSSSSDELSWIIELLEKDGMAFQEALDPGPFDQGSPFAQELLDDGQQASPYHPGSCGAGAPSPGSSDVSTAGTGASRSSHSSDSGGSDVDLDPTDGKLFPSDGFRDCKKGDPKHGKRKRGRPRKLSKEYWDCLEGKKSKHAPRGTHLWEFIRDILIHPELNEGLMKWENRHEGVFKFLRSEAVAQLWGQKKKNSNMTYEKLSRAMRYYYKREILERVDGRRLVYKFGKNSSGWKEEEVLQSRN
# Procedure, shortened: as §1
# [18] = molecular target: CRX (Homo sapiens, UniProt O43186 1-299); conditions: protein: recombinant; tags: N-terminal GST; dsDNA, one strand shown
# Chain of CRX (O43186 whole entry): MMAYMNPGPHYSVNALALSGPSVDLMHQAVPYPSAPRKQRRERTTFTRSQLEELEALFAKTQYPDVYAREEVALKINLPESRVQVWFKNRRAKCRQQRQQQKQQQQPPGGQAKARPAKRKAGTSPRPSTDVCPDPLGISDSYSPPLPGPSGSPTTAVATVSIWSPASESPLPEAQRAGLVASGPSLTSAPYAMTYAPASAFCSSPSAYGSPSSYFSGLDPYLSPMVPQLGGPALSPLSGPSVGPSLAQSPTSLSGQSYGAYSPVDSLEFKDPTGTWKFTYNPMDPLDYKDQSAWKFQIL
# Procedure, shortened: as §1
# [19] = molecular target: ETV1 (Homo sapiens, UniProt P50549 1-477); conditions: protein: recombinant; tags: N-terminal GST; dsDNA, one strand shown
# Chain of ETV1 (P50549 whole entry): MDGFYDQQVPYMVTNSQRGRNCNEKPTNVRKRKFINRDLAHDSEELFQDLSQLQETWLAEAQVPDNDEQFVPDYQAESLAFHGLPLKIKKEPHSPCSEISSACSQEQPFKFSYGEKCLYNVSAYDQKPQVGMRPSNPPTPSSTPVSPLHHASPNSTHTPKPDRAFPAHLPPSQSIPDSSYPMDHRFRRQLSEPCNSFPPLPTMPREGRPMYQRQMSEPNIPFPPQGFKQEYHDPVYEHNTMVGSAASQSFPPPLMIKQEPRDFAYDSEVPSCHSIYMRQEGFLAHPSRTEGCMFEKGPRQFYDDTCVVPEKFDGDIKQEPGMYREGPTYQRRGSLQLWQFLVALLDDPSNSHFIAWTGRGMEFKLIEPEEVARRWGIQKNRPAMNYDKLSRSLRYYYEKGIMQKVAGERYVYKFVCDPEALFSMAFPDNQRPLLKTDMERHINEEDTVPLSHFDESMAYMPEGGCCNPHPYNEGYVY
# Procedure, shortened: as §1
sequence,measurement,setting,value
AATCTA,binding signal,[1],"1.07 fold enrichment (6-mer frequency, TF over GST control)"
same,binding signal,[2],"1.06 fold enrichment (6-mer frequency, TF over GST control)"
same,binding signal,[3],"1.05 fold enrichment (6-mer frequency, TF over GST control)"
same,binding signal,[4],"1.17 fold enrichment (6-mer frequency, TF over GST control)"
same,binding signal,[5],"1.17 fold enrichment (6-mer frequency, TF over GST control)"
same,binding signal,[6],"1.17 fold enrichment (6-mer frequency, TF over GST control)"
same,binding signal,[7],"1.12 fold enrichment (6-mer frequency, TF over GST control)"
same,binding signal,[8],"1.17 fold enrichment (6-mer frequency, TF over GST control)"
same,binding signal,[9],"1.12 fold enrichment (6-mer frequency, TF over GST control)"
same,binding signal,[10],"1.15 fold enrichment (6-mer frequency, TF over GST control)"
same,binding signal,[11],"1.12 fold enrichment (6-mer frequency, TF over GST control)"
same,binding signal,[12],"1.87 fold enrichment (6-mer frequency, TF over GST control)"
same,binding signal,[13],"1.1 fold enrichment (6-mer frequency, TF over GST control)"
same,binding signal,[14],"1.14 fold enrichment (6-mer frequency, TF over GST control)"
same,binding signal,[15],"1.07 fold enrichment (6-mer frequency, TF over GST control)"
same,binding signal,[16],"1.09 fold enrichment (6-mer frequency, TF over GST control)"
same,binding signal,[17],"1.04 fold enrichment (6-mer frequency, TF over GST control)"
same,binding signal,[18],"1.92 fold enrichment (6-mer frequency, TF over GST control)"
same,binding signal,[19],"1.21 fold enrichment (6-mer frequency, TF over GST control)"

# — paper PMC7862700, “An all-to-all approach to the identification of sequence-specific readers for epigenetic DNA modifications on cytosine”
